Test results as given in PubChem BioAssay AID1159580 (chemical genetic matrix, 2015).
The campaign covered roughly 5,500 compounds. About 2,000 (36%) were called active. Another 18% or so got no clear call; they are omitted. No stated cut-off is given here; in the data, active means normalized growth mostly below about 0.91 (no sharp cut-off); inconclusive means no clear call, values can overlap the other calls; inactive means mostly above about 0.92. The list shows a part of the results.

Assay: chemical genetic growth profiling, strain panel (AID 1159580);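 further: tested at 20 µM; growth read once vehicle control cultures reached saturation at 30 °C; 1 = growth at the plate median or of vehicle wells; lower values mean less growth of the strain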
Details: growth OD

Measured: normalized growth

N#CC1COc2ccccc2O1 (centres undefined)
inactive: S. cerevisiae deletion strains, locus YAL013W, strain DEP1, active compounds read low 1.01 | S. cerevisiae deletion strains, locus YBR229C, strain ROT2, active compounds read low 0.993 | S. cerevisiae deletion strains, locus YDL101C, strain DUN1, active compounds read low 1.01 | S. cerevisiae deletion strains, locus YDR150W, strain NUM1, active compounds read low 1.03 | S. cerevisiae deletion strains, locus YEL061C, strain CIN8, active compounds read low 1.01 | S. cerevisiae deletion strains, locus YGR078C, strain PAC10, active compounds read low 0.999 | S. cerevisiae deletion strains, locus YGR229C, strain SMI1, active compounds read low 0.999 | S. cerevisiae deletion strains, locus YHR030C, strain SLT2, active compounds read low 1.03 | S. cerevisiae deletion strains, locus YHR087W, strain rtc3, active compounds read low 0.989 | S. cerevisiae deletion strains, locus YJR043C, strain POL32, active compounds read low 1.03 | S. cerevisiae deletion strains, locus YJR075W, strain HOC1, active compounds read low 0.973 | S. cerevisiae deletion strains, locus YKL190W, strain CNB1, active compounds read low 1.02 | S. cerevisiae deletion strains, locus YLR039C, strain RIC1, active compounds read low 1 | S. cerevisiae deletion strains, locus YLR058C, strain SHM2 (second series), active compounds read low 0.994 | S. cerevisiae deletion strains, locus YLR085C, strain ARP6, active compounds read low 1.01 | S. cerevisiae deletion strains, locus YLR262C, strain YPT6, active compounds read low 0.997 | S. cerevisiae deletion strains, locus YML094W, strain GIM5, active compounds read low 1.01 | S. cerevisiae deletion strains, locus YMR219W, strain ESC1, active compounds read low 0.999 | S. cerevisiae deletion strains, locus YMR263W, strain SAP30, active compounds read low 1.03 | S. cerevisiae deletion strains, locus YMR307W, strain GAS1, active compounds read low 1.1 | S. cerevisiae deletion strains, locus YNL153C, strain GIM3, active compounds read low 0.996 | S. cerevisiae deletion strains, locus YNL298W, strain CLA4 (second series), active compounds read low 1.04 | S. cerevisiae deletion strains, locus YNL322C, strain KRE1, active compounds read low 0.984 | S. cerevisiae deletion strains, locus YNR030W, strain Alg12, active compounds read low 1.01 | S. cerevisiae deletion strains, locus YPL055C, strain LGE1, active compounds read low 1.13 | S. cerevisiae deletion strains, locus YPL241C, strain CIN2, active compounds read low 0.998 | S. cerevisiae deletion strains, locus YPR135W, strain CTF4, active compounds read low 1.04 | S. cerevisiae strains, strain wild type, active compounds read low 1.01

S=c1ccss1
inactive: S. cerevisiae deletion strains, locus YAL030W, strain snc1, active compounds read low 0.997 | S. cerevisiae deletion strains, locus YBL061C, strain skt5, active compounds read low 0.989 | S. cerevisiae deletion strains, locus YBR009C, strain hhf1, active compounds read low 0.915 | S. cerevisiae deletion strains, locus YBR023C, strain chs3, active compounds read low 0.972 | S. cerevisiae deletion strains, locus YBR171W, strain sec66, active compounds read low 0.994 | S. cerevisiae deletion strains, locus YBR279W, strain paf1, active compounds read low 0.948 | S. cerevisiae deletion strains, locus YCL011C, strain gbp2, active compounds read low 0.916 | S. cerevisiae deletion strains, locus YCL016C, strain dcc1, active compounds read low 0.977 | S. cerevisiae deletion strains, locus YCL069W, strain vba3, active compounds read low 1 | S. cerevisiae deletion strains, locus YCR088W, strain abp1, active compounds read low 1 | S. cerevisiae deletion strains, locus YDL005C, strain med2, active compounds read low 0.987 | S. cerevisiae deletion strains, locus YDL040C, strain nat1, active compounds read low 0.985 | S. cerevisiae deletion strains, locus YDR001C, strain nth1, active compounds read low 1 | S. cerevisiae deletion strains, locus YDR159W, strain sac3, active compounds read low 1.06 | S. cerevisiae deletion strains, locus YDR195W, strain ref2 1.1 | S. cerevisiae deletion strains, locus YDR297W, strain sur2, active compounds read low 0.993 | S. cerevisiae deletion strains, locus YDR334W, strain swr1, active compounds read low 0.931 | S. cerevisiae deletion strains, locus YDR335W, strain msn5, active compounds read low 0.992 | S. cerevisiae deletion strains, locus YDR392W, strain spt3, active compounds read low 1.02 | S. cerevisiae deletion strains, locus YEL003W, strain gim4, active compounds read low 1.01 | S. cerevisiae deletion strains, locus YEL037C, strain rad23, active compounds read low 0.984 | S. cerevisiae deletion strains, locus YEL061C, strain CIN8 (second series), active compounds read low 1.01 | S. cerevisiae deletion strains, locus YER015W, strain faa2, active compounds read low 0.984 | S. cerevisiae deletion strains, locus YER016W, strain bim1, active compounds read low 0.984 | S. cerevisiae deletion strains, locus YER111C, strain swi4, active compounds read low 1.01 | S. cerevisiae deletion strains, locus YER155C, strain BEM2 (second series), active compounds read low 0.979 | S. cerevisiae deletion strains, locus YGL167C, strain pmr1, active compounds read low 1 | S. cerevisiae deletion strains, locus YGL173C, strain kem1, active compounds read low 0.926 | S. cerevisiae deletion strains, locus YGL227W, strain vid30, active compounds read low 1.01 | S. cerevisiae deletion strains, locus YGL240W, strain doc1, active compounds read low 0.96 | S. cerevisiae deletion strains, locus YHR027C, strain rpn1, active compounds read low 0.943 | S. cerevisiae deletion strains, locus YHR142W, strain chs7, active compounds read low 0.94 | S. cerevisiae deletion strains, locus YJL092W, strain hpr5, active compounds read low 0.991 | S. cerevisiae deletion strains, locus YJL095W, strain BCK1 (second series), active compounds read low 0.99 | S. cerevisiae deletion strains, locus YJL115W, strain asf1, active compounds read low 0.994 | S. cerevisiae deletion strains, locus YJL129C, strain trk1, active compounds read low 0.927 | S. cerevisiae deletion strains, locus YJL154C, strain vps35, active compounds read low 0.997 | S. cerevisiae deletion strains, locus YJL164C, strain tpk1, active compounds read low 0.956 | S. cerevisiae deletion strains, locus YJL166W, strain qcr8, active compounds read low 0.914 | S. cerevisiae deletion strains, locus YJL187C, strain SWE1, active compounds read low 0.965 | S. cerevisiae deletion strains, locus YKL160W, strain elf1, active compounds read low 0.947 | S. cerevisiae deletion strains, locus YKR026C, strain gcn3, active compounds read low 0.993 | S. cerevisiae deletion strains, locus YKR091W, strain srl3, active compounds read low 0.992 | S. cerevisiae deletion strains, locus YLL001W, strain dnm1, active compounds read low 0.939 | S. cerevisiae deletion strains, locus YLL026W, active compounds read low 0.967 | S. cerevisiae deletion strains, locus YLL041C, strain sdh2, active compounds read low 1 | S. cerevisiae deletion strains, locus YLR027C, strain aat2, active compounds read low 0.943 | S. cerevisiae deletion strains, locus YLR221C, strain rsa3, active compounds read low 0.924 | S. cerevisiae deletion strains, locus YLR258W, strain gsy2, active compounds read low 0.965 | S. cerevisiae deletion strains, locus YLR262C, strain YPT6 (second series), active compounds read low 0.866 | S. cerevisiae deletion strains, locus YLR320W, strain mms22, active compounds read low 0.939 | S. cerevisiae deletion strains, locus YLR342W, strain FKS1, active compounds read low 0.973 | S. cerevisiae deletion strains, locus YLR370C, strain arc18, active compounds read low 0.929 | S. cerevisiae deletion strains, locus YLR384C, strain iki3, active compounds read low 0.996 | S. cerevisiae deletion strains, locus YML120C, strain ndi1, active compounds read low 1.02 | S. cerevisiae deletion strains, locus YMR058W, strain fet3, active compounds read low 0.962 | S. cerevisiae deletion strains, locus YMR125W, strain sto1, active compounds read low 1.04 | S. cerevisiae deletion strains, locus YMR129W, active compounds read low 0.984 | S. cerevisiae deletion strains, locus YMR205C, strain PFK2, active compounds read low 0.935 | S. cerevisiae deletion strains, locus YMR231W, strain pep5, active compounds read low 0.995 | S. cerevisiae deletion strains, locus YNL071W, strain lat1, active compounds read low 0.922 | S. cerevisiae deletion strains, locus YNL209W, strain ssb2, active compounds read low 0.981 | S. cerevisiae deletion strains, locus YNL248C, strain rpa49, active compounds read low 1.01 | S. cerevisiae deletion strains, locus YNL322C, strain KRE1 (second series), active compounds read low 0.99 | S. cerevisiae deletion strains, locus YNR049C, strain mso1, active compounds read low 1 | S. cerevisiae deletion strains, locus YOR001W, strain rrp6, active compounds read low 0.98 | S. cerevisiae deletion strains, locus YOR080W, strain dia2, active compounds read low 1 | S. cerevisiae deletion strains, locus YOR265W, strain rbl2, active compounds read low 0.992 | S. cerevisiae deletion strains, locus YOR290C, strain snf2, active compounds read low 0.866 | S. cerevisiae deletion strains, locus YPL106C, strain sse1, active compounds read low 0.958 | S. cerevisiae deletion strains, locus YPL240C, strain hsp82, active compounds read low 0.986
active: S. cerevisiae deletion strains, locus YAL021C, strain ccr4, active compounds read low 0.679 | S. cerevisiae deletion strains, locus YAL026C, strain drs2, active compounds read low 0.779 | S. cerevisiae deletion strains, locus YBR231C, strain swc5, active compounds read low 0.895 | S. cerevisiae deletion strains, locus YDR069C, strain doa4, active compounds read low 0.835 | S. cerevisiae deletion strains, locus YDR137W, strain rgp1, active compounds read low 0.805 | S. cerevisiae deletion strains, locus YFR010W, strain ubp6, active compounds read low 0.839 | S. cerevisiae deletion strains, locus YGL253W, strain hxk2, active compounds read low 0.818 | S. cerevisiae deletion strains, locus YHR013C, strain ard1, active compounds read low 0.77 | S. cerevisiae deletion strains, locus YLR357W, strain rsc2, active compounds read low 0.807 | S. cerevisiae deletion strains, locus YOR070C, strain gyp1, active compounds read low 0.911 | S. cerevisiae deletion strains, locus YOR083W, strain WHI5, active compounds read low 0.857 | S. cerevisiae deletion strains, locus YOR106W, strain vam3, active compounds read low 0.646 | S. cerevisiae deletion strains, locus YOR270C, strain vph1, active compounds read low 0.423 | S. cerevisiae deletion strains, locus YPL051W, strain arl3, active compounds read low 0.904 | S. cerevisiae deletion strains, locus YPL078C, strain atp4, active compounds read low 0.872
